Measured values published in paper PMC5540273 (PLoS ONE, 2017).

Columns and labels:
Settings in all cases: concentration: 1 μM, replicates: in singlicate; n = 1
[1] = test system: PIK3C2G
[2] = test system: PIK3CA
[3] = test system: PIK3CB
[4] = test system: PIK3CD
[5] = test system: PIK3CG
[6] = test system: T1, PIK4CB
T1 construct: gene PI4KB

[7] = test system: PIKFYVE
[8] = test system: PIM1
[9] = test system: PIM2
[10] = test system: PIM3
[11] = test system: PIP5K1A
[12] = test system: PIP5K1C
[13] = test system: PIP5K2B
[14] = test system: T2, PIP5K2C
T2 construct: gene PIP4K2C

[15] = test system: T3, PKAC-alpha
T3 construct: gene PRKACA

[16] = test system: T4, PKAC-beta
T4 construct: gene PRKACB

[17] = test system: PKMYT1
[18] = test system: PKN1
[19] = test system: PKN2
[20] = test system: PLK1
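Note: KINOMEscan kinase panel screen.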

Structure (SMILES) | %Inh [1] | %Inh [2] | %Inh [3] | %Inh [4] | %Inh [5] | %Inh [6] | %Inh [7] | %Inh [8] | %Inh [9] | %Inh [10] | %Inh [11] | %Inh [12] | %Inh [13] | %Inh [14] | %Inh [15] | %Inh [16] | %Inh [17] | %Inh [18] | %Inh [19] | %Inh [20]
COc1ccc(C)c(Nc2ccnc(Nc3ccc(-c4cnc[nH]4)cc3)n2)c1.Cl [GW784041] | 11% | 0% | 0% | 0% | 11% | 58% | 0% | 0% | 9% | 0% | 0% | 33% | 33% | 67% | 8% | 22% | 2% | 0% | 0% | 11%
CN(c1ccc2c(c1)nc(NCc1ccccc1)n2C)c1ccnc(Nc2ccc(CS(C)(=O)=O)cc2)n1.Cl [GW811603] | 0% | 0% | 41% | 0% | 29% | 26% | 50% | 0% | 0% | 0% | 23% | 44% | 0% | 79% | 0% | 0% | 0% | 0% | 0% | 0%
COc1cccc2c(-c3ccncc3)c(-c3ccc(F)cc3)nn12 [GW468513] | 0% | 0% | 0% | 11% | 0% | 0% | 0% | 9% | 0% | 0% | 0% | 64% | 6% | 26% | 23% | 31% | 0% | 6% | 0% | 0%
COC(=O)Nc1nc2ccc(Oc3ccc(NC(=O)Nc4cc(C(F)(F)F)ccc4F)cc3)cc2[nH]1.Cl [GW654607] | 0% | 0% | 17% | 0% | 3% | 0% | 0% | 0% | 0% | 0% | 0% | 30% | 34% | 16% | 0% | 6% | 0% | 39% | 16% | 0%
Cn1cc(-c2cnc(N)c3c(-c4ccc5c(c4)CCN5C(=O)Cc4ccccc4)csc23)cn1 [GSK2593074] | 35% | 8% | 0% | 0% | 3% | 100% | 0% | 0% | 15% | 1% | 0% | 0% | 1% | 0% | 9% | 0% | 8% | 0% | 7% | 0%
Nc1cccc(-c2ccc3c(N)n[nH]c3c2)c1 [GSK2193613] | 0% | 0% | 40% | 2% | 0% | 0% | 0% | 11% | 0% | 0% | 0% | 28% | 0% | 16% | 0% | 4% | 8% | 0% | 0% | 0%
O=C(Nc1c(F)cccc1F)c1cc(C(=O)c2ccccc2F)c[nH]1 [GSK1326180] | 0% | 0% | 0% | 0% | 0% | 0% | 0% | 0% | 0% | 0% | 34% | 49% | 0% | 25% | 0% | 5% | 3% | 8% | 0% | 18%
Cc1ccc(NC(=O)c2cccc(N3CCCCC3)c2)cc1-c1ccc(C(=O)NCC2CC2)cc1 [GSK1917008] | 45% | 1% | 0% | 25% | 0% | 11% | 0% | 15% | 0% | 0% | 0% | 25% | 8% | 0% | 0% | 14% | 0% | 17% | 0% | 0%
NCCC(NC(=O)c1cc(Br)c(-c2ccnc3[nH]ccc23)s1)c1ccccc1.O=C(O)C(F)(F)F.O=C(O)C(F)(F)F (centres unmarked) [GSK1307810] | 0% | 0% | 6% | 7% | 2% | 8% | 9% | 66% | 95.5% | 45% | 82% | 81% | 0% | 57% | 99.4% | 99.6% | 0% | 50% | 87% | 0%
CN(C)c1ncnc2nc[nH]c12 [SKF-31736] | 0% | 13% | 0% | 0% | 8% | 1% | 21% | 5% | 0% | 8% | 0% | 0% | 0% | 10% | 0% | 0% | 4% | 0% | 1% | 12%
